A selection: hits, their analogues and other compounds. The true share with any hit is near 4%.
TRHR ag: TRH receptor (human) agonism | TRHR cells, calcium flux fluo-8, FDSS agonist mode | P34981 | 360,000 tested, 0.18% active | activation, % at 2 µM; note: 0% is about no effect
Target sequence (P34981 whole entry, looked up): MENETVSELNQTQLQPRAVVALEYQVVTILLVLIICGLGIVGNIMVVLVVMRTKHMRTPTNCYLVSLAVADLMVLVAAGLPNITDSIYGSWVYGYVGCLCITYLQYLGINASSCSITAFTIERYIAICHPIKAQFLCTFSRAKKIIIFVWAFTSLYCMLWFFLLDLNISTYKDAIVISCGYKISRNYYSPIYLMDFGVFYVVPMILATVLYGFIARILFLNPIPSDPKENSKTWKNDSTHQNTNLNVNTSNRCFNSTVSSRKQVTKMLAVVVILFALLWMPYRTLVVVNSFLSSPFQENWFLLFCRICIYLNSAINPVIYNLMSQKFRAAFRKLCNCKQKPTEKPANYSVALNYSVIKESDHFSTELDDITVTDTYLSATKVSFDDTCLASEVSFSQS
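TRHR-expressing cells loaded with fluo-8 calcium dye; 23 nL library compound pin-transferred, kinetic FDSS fluorescence (Ex 480/Em 530) recorded about 180 s for agonist-induced calcium release, before a 10 nM TRH EC20 addition for potentiator mode.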
D1 antagonist: human D1 dopamine receptor antagonism. 360,000 tested, 3.2% active. AID 504652. activity change, negative = inhibition, % at 10 µM. HEK293 TREx D1 cells, calcium flux, dopamine EC80; active compounds read low. P21728; in the data active = activity change below about -30%; note: % is set by controls: 0 for no effect and ±100 for the full control effect
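Calcium flux readout: force-coupled, inducible Hek293 Trex D1 line, cells induced overnight at 30 C with tetracycline, dye-loaded 30–90 min at RT. Antagonism scored against EC80 dopamine challenge given 180 s after compound.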
TRHR PAM: allosteric enhancers of human TRH receptor; P34981; TRHR cells, fluo-8 calcium fluorescence, EC20 TRH enhancement; enhancement, % at 2 µM; 360,000 tested, 0.66% active; AID 493056; in the data active = enhancement above about 30%; note: 0% is about no effect
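TRHR-expressing cells loaded with fluo-8 calcium dye were read kinetically (ex 480/em 530) during compound addition, then stimulated with an EC20 of TRH (10 nM final). Enhancement of the Gq-mediated intracellular calcium response was scored.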
D1 ag: agonists of human D1 dopamine receptor; 360,000 tested, 1% active; HEK293 T-REx D1 cells, calcium flux, agonist mode; P21728; activation, % at 2 µM; AID 504660; note: 0% is about no effect
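Inducible HEK293 T-REx D1 cells, force-coupled to calcium signalling, were plated at 4000 cells/well with tetracycline and held overnight at 30 C. After no-wash calcium dye loading, compound-evoked calcium rise over 180 s flagged agonists.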
D1 potentiator: human D1 dopamine receptor positive modulation. P21728. HEK293 TREx D1 cells, calcium flux, dopamine EC20 potentiation. potentiation, % at 10 µM. 360,000 tested, 0.036% active; in the data active = potentiation above about 30%; note: 0% is about no effect
GRP78 ERSR act: induces the endoplasmic reticulum stress response in human glioma cells; U87-MG GRP78 promoter luciferase reporter, 16 h; Potency, µM, without a hit: top-dose activation, actives largely listed as activators; 420,000 tested, 0.02% active; AID 602332; active = well fitted activation curve with a large enough effect; inconclusive = small, poorly fitted or top-dose-only effect; inactive = no such curve, though single readings can be large or run the other way; note: potency is the fitted concentration of half-maximal effect; series mostly up to about 76 µM; % of control where 0% means no effect; nearly all actives have a fitted effect of over 35% in size
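ERSR induction read as luciferase luminescence (Bright-Glo, 10 min at room temperature) in stably transfected human U87-MG glioma cells exposed to compounds for 16 h, using GRP78 as sensor.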
* = called active by the depositor; u = inconclusive; x = no result shown. Cut-off read from the data, not from the text of the source, unless noted: active = activation above about 30%; inactive = the rest.

SMILES | TRHR ag | D1 antagonist | TRHR PAM | D1 ag | D1 potentiator | GRP78 ERSR act
Cc1ccc2oc(-c3ccc(Cl)cc3)c(O)c(=O)c2c1 | 10 | -22 | -11 | 71* | -2 | 0%
Cc1cc(NC(=O)CSc2nc3ccccc3n2CC(=O)N2CC(C)CC(C)C2)no1 (configuration not stated) | 0 | -41* | -6 | -1 | 1 | -1%
COc1ccc(N2CCN(CC(O)COc3ccccc3[N+](=O)[O-])CC2)cc1 (configuration not stated) | 0 | -20 | 2 | 5 | -7 | -1%
O=C(NCCc1ccccc1)c1n[nH]c2ccccc12 | 1 | x | -3 | -1 | 1 | -1%
Cc1ccc(NC(=O)Cn2cc3c(n2)CCCCC3)cc1 | -2 | 6 | -4 | 40* | 2 | -1%
COc1ccc(S(=O)(=O)N[C@@H](Cc2ccccc2)C(=O)N2CC[C@@]3(O)CCCC[C@H]3C2)cc1 | -2 | -6 | -2 | 1 | -5 | 2%
CCC1CCCCN1CCCNC(=O)CCC(=O)N1CCOc2ccccc21 (configuration not stated) | 0 | -30* | 4 | 5 | 0 | -3%
CC1=C(C(=O)Nc2ccccc2)C(c2ccc(C)o2)n2ncnc2N1 (configuration not stated) | -1 | -60* | 3 | 2 | -12 | 1%
Cc1ccc(C(C(=O)NCc2ccc(F)cc2)N(C(=O)c2csnn2)C2CC2)cc1 (configuration not stated) | 0 | 12 | 0 | 3 | x | -4%
Cc1cc(=O)oc2cc(OC(C)C(=O)Nc3nccs3)ccc12 (configuration not stated) | -1 | -37* | -8 | 3 | 3 | -5%
CC(C)(C)C(=O)C1=C(O)C(=O)N(Cc2ccccc2)C1c1ccccc1F (configuration not stated) | 0 | -13 | 6 | 54* | -6 | -3%
COc1cc(C(=O)NC(=S)Nc2ccc3c(c2)OCO3)cc(OC)c1OC | 0 | -35* | 3 | 0 | -5 | 0%
COC(=O)c1cc(=O)n(Cc2ccco2)c(=Nc2ccc(F)cc2)s1 | -2 | -35* | 3 | 0 | -2 | -9%
CCN(c1ccccc1)S(=O)(=O)c1ccc(C(=O)Nc2cccc(C)n2)cc1 | 1 | -35* | -4 | 5 | -8 | 1%
COc1ccccc1CNc1ncc(-c2ccccc2)n1C | -2 | -49* | -2 | 7 | -3 | -1%
COc1ccccc1NC(=O)C1=C(C)Nc2nc(-c3ccco3)nn2C1c1ccccc1 (configuration not stated) | 0 | 2 | 6 | 0 | 1 | -4%
O=S(=O)(NCC1CCCO1)c1cccc(C(F)(F)F)c1 (configuration not stated) | 0 | -46* | 0 | 4 | -4 | 0%
Fc1ccccc1CSc1nnnn1-c1ccc2c(c1)OCO2 | 0 | -35* | -4 | 9 | -4 | 9%
Cc1ccsc1C(=O)NNC(=O)Nc1ccc(Cl)c(Cl)c1 | 0 | 8 | 39* | 1 | -3 | 7%
Cc1cc(NC(=S)Nc2ccc(C)c(Cl)c2)n[nH]1 | 0 | -39* | 1 | 1 | -4 | 1%
O=C(CCc1nc2ccccc2s1)OCC(=O)N1CCN(C(=O)c2ccco2)CC1 | 1 | 12 | -11 | 0 | -8 | -4%
COc1ccc(C2CC(c3ccccc3)=NN2C(=O)COC(=O)c2ccc(Cl)nc2)cc1 (configuration not stated) | 1 | 0 | 2 | 7 | 2 | 7%
CCN(CC(=O)Nc1ccccc1OC)C(=O)CN1C(=O)NC(C)(c2ccc3ccccc3c2)C1=O (configuration not stated) | x | x | x | x | x | 0%
CCc1ccc2n(-c3ccc(OC)cc3)c([S-])c(C(=O)Nc3cc(C)cc(C)c3)[n+]2c1 | 0 | 13 | 1 | 2 | -1 | -3%
Nc1c(-c2ccc(Cl)cc2)cnn1-c1ccccc1 | 0 | -4 | -9 | 0 | -3 | 3%
SMILES | TRHR ag | D1 antagonist | TRHR PAM | D1 ag | D1 potentiator | GRP78 ERSR act
N#Cc1c(NC(=O)c2ccccc2)sc2c1CCCCC2 | 0 | 11 | -1 | -1 | -1 | -11%
COc1ccc(NS(=O)(=O)c2ccc3c(c2)OCCO3)cc1OC | 1 | -22 | -1 | 15 | 0 | -2%
N#CC(c1ccc(Cl)cc1)c1ccc2c(C(F)(F)F)cc(C(F)(F)F)nc2n1 (configuration not stated) | 0 | 11 | 6 | 4 | 32* | -2%
C=CCc1ccccc1OCC(O)CN1CCN(c2ccc(C)cc2)CC1 (configuration not stated) | 0 | -50* | 3 | 1 | -12 | -4%
Cc1nc2sc(C(=O)c3ccccc3)c(N)c2c(C)c1C | -1 | 3 | -15 | 0 | -3 | 0%
Cc1ccc(C)c(Nc2nc3nonc3nc2Nc2cccc(C)c2C)c1 | 4 | -31* | -4 | 8 | -2 | -3%
O=C(COC(=O)c1cnccn1)c1ccc(Br)cc1 | 0 | 6 | 7 | 3 | -1 | -2%
CC1CN(C(=O)CCC(=O)NCc2ccc(Cl)cc2)c2ccccc2O1 (configuration not stated) | -1 | -83* | 1 | 5 | -19 | -4%
OCCC1CN(Cc2ccncc2)CCN1C1CCCC1 (configuration not stated) | 0 | -36* | -6 | 3 | 0 | -4%
CC12CCC(C(=O)N(CC(=O)O)C1=O)C2(C)C (configuration not stated) | 1 | -52* | 20 | 0 | 5 | -2%
OCCN1CCN(CCC=C2c3ccccc3Sc3ccc(Cl)cc32)CC1 | x | x | x | x | x | -6%
CCC1CCCCN1C(=O)c1sc(-n2nc(C)c(Cc3ccccc3)c2C)nc1C (configuration not stated) | 1 | -10 | 2 | -1 | 1 | -4%
CCOc1ccccc1NC(=S)N(CCOC)C1CCN(C(C)=O)CC1 | 0 | -7 | 0 | 2 | -4 | 3%
CCCNC(=O)Nc1nc2ccccc2s1 | 0 | -72* | 7 | 4 | -15 | -3%
COc1ccc(C(=O)/C=C/C(=O)N(Cc2ccc(F)cc2)C(C(=O)NC2CCCCC2)c2ccncc2)c(O)c1 (configuration not stated) | 0 | -31* | 15 | 0 | -9 | -3%
COc1ccc(CNC2CCCc3ccccc32)cc1OC (configuration not stated) | 0 | 9 | -2 | 9 | -8 | -5%
CC(C)(O)CC[C@@H](O)[C@](C)(O)C1CC[C@@]2(O)C3=CC(=O)[C@]4(O)C[C@@H](O)[C@@H](O)C[C@]4(C)C3CC[C@]12C (some centres not stated) | 0 | -33* | 0 | 1 | 6 | 0%
CCN1CCN(CCCNC(=O)c2ccc3nc(Cc4ccccc4)oc3c2)CC1 | 0 | -18 | -3 | 7 | -2 | -2%

High-throughput results from PubChem.
